# PAFAH1B2 inh = PAFAH1B2 (human) inhibition | inhibition, % at 3.39 µM | AID 492953 | 340,000 tested, 1.2% active | recombinant PAFAH1B2, FP-rhodamine activity probe, fluorescence polarization;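 active means inhibition above the mean of all tested compounds plus 3 SD, cut at about 24% in these data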;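 further: 0% = enzyme with DMSO and 100% = wells lacking PAFAH1B2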
# pPAFAH inh = inhibitors of human plasma PAF acetylhydrolase (pPAFAH); recombinant pPAFAH, FP-rhodamine probe fluorescence polarization; Q13093; inhibition, % at 3.39 µM; 330,000 tested, 1.5% active;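 active means inhibition above the mean inhibition across the screen plus 3 SD, cut at about 25% in these data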;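 further: inhibitors block binding of the rhodamine activity-based probe so polarization drops; 0% = enzyme with DMSO and 100% = wells lacking pPAFAH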
# PAFAH1B3 FP inh = inhibitors of human PAFAH1B3 | recombinant PAFAH1B3, FP-rhodamine probe, fluorescence polarization | 340,000 tested, 0.28% active | Q15102 | inhibition, % at 3.39 µM;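 active means inhibition above the screen-wide average of all tested compounds plus 3 SD, cut at about 25% in these data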;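 further: 0% = enzyme with DMSO only and 100% = wells lacking PAFAH1B3 protein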
# PP1 inh = counter-screen for PP5 inhibitors: inhibitors of human PP1-alpha; P62136; purified PP1alpha, OMFP fluorescence; inhibition, % at 6.7 µM; 320,000 tested, 0.9% active;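 active means inhibition above the mean inhibition of all tested compounds plus 3 SD, computed separately for each screening campaign, cut at about 15% in these data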
# Target sequence (P62136 whole entry, looked up): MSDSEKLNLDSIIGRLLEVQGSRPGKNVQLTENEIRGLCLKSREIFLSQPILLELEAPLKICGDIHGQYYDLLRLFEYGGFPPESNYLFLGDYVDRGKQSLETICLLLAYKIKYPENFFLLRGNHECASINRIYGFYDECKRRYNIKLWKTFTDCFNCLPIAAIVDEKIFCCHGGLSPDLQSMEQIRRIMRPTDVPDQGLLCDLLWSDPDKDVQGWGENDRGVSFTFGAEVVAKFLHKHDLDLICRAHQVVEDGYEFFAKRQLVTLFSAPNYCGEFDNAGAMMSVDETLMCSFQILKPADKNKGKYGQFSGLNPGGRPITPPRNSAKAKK
# PP5 inh = blocks human protein phosphatase 5 activity; purified PP5c, OMFP substrate fluorescence; inhibition, % at 6.7 µM; 320,000 tested, 0.18% active; P53041;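 active means inhibition above the campaign's mean inhibition across all tested compounds plus 3 SD, cut at about 9.5% in these data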;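 further: 0% = DMSO only and 100% = 100 µM cantharidin control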
# PAFAH2 inh = PAFAH2 (human) inhibition | recombinant PAFAH2, FP-rhodamine activity probe, fluorescence polarization | 340,000 tested, 0.99% active | Q99487 | AID 492956 | inhibition, % at 3.39 µM;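 active means inhibition above the mean over all tested compounds plus 3 SD, cut at about 30% in these data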;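 further: inhibitors block probe labeling of enzyme so polarization drops; 0% = enzyme with DMSO and 100% = wells lacking PAFAH2 protein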
# Active calls of the source: *; nt = no result shown. In the library only some 3.4% were active in any assay of this set; here they are far more common.
SMILES,PAFAH1B2 inh,pPAFAH inh,PAFAH1B3 FP inh,PP1 inh,PP5 inh,PAFAH2 inh
CC(=O)Oc1ccc2c(=O)c(Oc3ccccc3)coc2c1OC(C)=O,-1,31*,-1,0,1,46*
CCCOc1ccc(N2C(=O)CC(N(O)c3ccccc3)C2=O)cc1 (configuration not stated),8,8,-4,2,1,-2
Cc1ccc(OCC(=O)Nc2ccccc2[N+](=O)[O-])c(Br)c1,2,2,12,-2,1,9
CC1CCN(S(=O)(=O)c2ccc3c4c2CC(=O)N4CC(C)S3)CC1 (configuration not stated),16,27*,-5,-1,-4,62*
Cc1ccc(-n2c(Cc3cccn3C)nnc2SCC(=O)NCc2ccco2)cc1,1,29*,3,-2,3,3
O=S(=O)(c1ccc(Cl)cc1)N1CCN(C(=S)Nc2ccccc2F)CC1,25*,-3,-5,0,2,-3
CCOc1ccc(/C=N/NC(=O)c2cc3c(OC)cccc3[nH]2)cc1,0,13,3,16*,-1,0
O=C(c1ccccc1)N1CCOC(O)(c2ccccc2)C1c1ccccc1 (configuration not stated),10,nt,14,nt,nt,-3
O=C1/C(=C\c2ccco2)SC(=S)N1C1CCCCC1,nt,33*,nt,-3,2,nt
COc1ccc(Cc2nc3ccc(C(=O)NCCCSC)cc3o2)cc1OC,4,3,5,-2,-1,3
CC(NC(=O)c1ccc(S(=O)(=O)Nc2ccccc2Cl)cc1)c1ccncc1 (configuration not stated),4,-1,5,nt,nt,4
CC(C)(C)CC(C)(C)NC(=O)/C=C/C(=O)O,-2,1,2,-3,1,1
CCC(C)(C)c1ccc(OCCCC[n+]2ccccc2)c(C(C)(C)CC)c1,-2,3,3,15*,6,-1
CC1CN(Cc2ccccc2)C(C)CC1O (configuration not stated),1,5,5,-6,-1,5
O=C1NN(c2ccc(Cl)c(Cl)c2)C(=O)/C1=C/c1ccc(-c2ccccc2C(=O)O)o1,26*,nt,4,nt,nt,30*
O=C(CSc1ccc(Cl)cc1)NCc1ccncc1,29*,5,4,-3,0,-6
O=C(Nc1ccc(Cl)cc1Cl)C1=Cc2ccccc2OC1,0,-3,-9,4,0,-2
Cc1cc(NC(=O)CSc2ccc(-c3ccc(F)cc3)nn2)no1,0,4,-30,-2,-3,1
O=C(NCc1ccc(F)cc1)C(=O)NCC1OCCCN1S(=O)(=O)c1cccs1 (configuration not stated),30*,7,2,2,0,-14
Cc1cc(-c2nnc(SCC(=O)Nc3nc(-c4ccccc4)cs3)o2)no1,-3,30*,0,9,0,-10
CC(Sc1ccc(S(=O)(=O)N2CCN(C)CC2)cn1)C(=O)NC1(C#N)CCCCC1 (configuration not stated),31*,nt,3,nt,nt,6
COc1cc2c(cc1NC(=O)c1cc(-c3ccncc3)nc3ccccc13)oc1ccccc12,-3,-4,-3,15*,1,-9
O=C(CCCN1C(=O)/C(=C\c2ccccc2)SC1=S)Nc1cccc(C(=O)O)c1,0,4,4,6,-2,4
O=C(CSc1ncnc2ccccc12)Nc1cc(S(=O)(=O)N2CCCCC2)ccc1Cl,2,15,-4,16*,2,0
COc1ccc(Cl)cc1NC(=O)c1[nH]c(C)c(C(C)=O)c1C,2,0,3,17*,2,11
CCOC(=O)Cc1c(C)nc2c(-c3ccccc3)c[nH]n2c1=O,0,8,-1,-1,2,2
Cc1ccc(C)c(Cn2nnc3c(=O)[nH]c(C4CCN(S(=O)(=O)c5ccc(S(=O)(=O)N(C)C)cc5)CC4)nc32)c1,-6,-2,-13,6,5,2
CCOc1ccc(S(=O)(=O)N2CCC(C(=O)Nc3ccc(C)c(S(=O)(=O)N4CCOCC4)c3)CC2)cc1,0,nt,7,nt,nt,1
O=C1OC[C@@H]2CCCN2C(=O)[C@H](CC(=O)N(CCO)Cc2ccccc2)C/C=C\C[C@H]1Cc1ccc(F)cc1,33*,2,5,nt,nt,3
